# According to the supplement of paper PMC3334620:
# Whole data set: some 33,000 sequences, median “E-score (-0.5 to 0.5)” near -0.021, cut for the highest 2% near 0.32. The sample as a whole holds a higher share of the highest values than the screen did.
# Molecular target: T1, Zap1 (UniProt P47043)
# T1 sequence: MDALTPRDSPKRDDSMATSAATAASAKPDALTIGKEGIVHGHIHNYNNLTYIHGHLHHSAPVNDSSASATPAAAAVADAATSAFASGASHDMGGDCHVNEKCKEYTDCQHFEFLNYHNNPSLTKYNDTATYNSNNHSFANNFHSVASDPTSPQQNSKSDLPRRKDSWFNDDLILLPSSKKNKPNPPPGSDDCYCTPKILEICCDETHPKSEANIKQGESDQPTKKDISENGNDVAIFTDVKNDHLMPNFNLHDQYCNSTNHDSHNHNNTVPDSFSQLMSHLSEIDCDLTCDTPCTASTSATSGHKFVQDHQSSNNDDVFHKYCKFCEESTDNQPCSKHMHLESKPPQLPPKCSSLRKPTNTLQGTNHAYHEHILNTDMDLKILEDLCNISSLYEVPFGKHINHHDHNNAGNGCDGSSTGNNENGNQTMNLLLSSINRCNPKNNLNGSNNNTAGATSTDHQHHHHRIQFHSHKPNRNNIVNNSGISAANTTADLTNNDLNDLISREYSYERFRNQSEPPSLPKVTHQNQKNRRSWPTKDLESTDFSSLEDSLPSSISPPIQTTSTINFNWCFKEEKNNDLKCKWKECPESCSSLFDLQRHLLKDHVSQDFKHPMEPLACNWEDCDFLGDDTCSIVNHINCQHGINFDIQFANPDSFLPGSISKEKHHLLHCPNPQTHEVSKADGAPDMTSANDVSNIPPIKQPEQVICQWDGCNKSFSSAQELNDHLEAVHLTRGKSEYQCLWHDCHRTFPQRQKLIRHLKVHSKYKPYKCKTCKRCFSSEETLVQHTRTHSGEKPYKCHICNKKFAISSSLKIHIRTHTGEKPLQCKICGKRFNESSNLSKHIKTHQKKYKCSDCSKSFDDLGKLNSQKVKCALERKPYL
# Test: PBM E-score (8-mer binding enrichment) (E-score (-0.5 to 0.5)); higher = stronger / more preferred TF binding
# Settings: protein concentration: 200 nM; construct: GST-full length
# In short: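 The E-score, a modified Wilcoxon-Mann-Whitney statistic, was computed by the Universal PBM Analysis Suite for every ungapped eight-base word pooled with its reverse complement. Scans behind it were normalised with masliner after bound GST-tagged yeast transcription factors were detected with fluorescent anti-GST. The proteins, at about 100-200 nM, had been applied to universal all-10-mer Agilent arrays made double-stranded by primer extension.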
row,Sequence,PBM E-score
1,CTGTAAAC,0.16
2,ACCTTGGG,0.327
3,GCCCTGAA,0.0835
4,CTACCCTC,0.35
5,CGAGGGTA,0.371
6,AAAGGTTC,0.293
7,GTCCTTGA,0.113
8,AGTACTCA,-0.0985
9,CGCAACCC,0.379
10,CGGGTACG,0.0198
11,CACCTTTC,0.0949
12,CCATGACC,0.416
13,TAACCGCA,0.426
14,ATAACTCC,0.128
15,CTAGTTCA,-0.00273
16,AAAAGCGT,-0.06
17,ATTTTTTC,0.0779
18,AATCCAAC,-0.0925
19,CGTCCTCA,-0.162
20,CCCAACCC,0.163
21,ATAAGGTA,0.231
22,AAACCTAA,0.159
23,TGTGAACA,-0.0338
24,CCACAAGA,0.0787
25,ACGTCACC,0.0378

row,Sequence,PBM E-score
1,AAATACCT,0.128
2,AAGGGAAC,0.0495
3,AACCAACA,0.254
4,ATACCCTG,0.306
5,AGTTATTA,0.106
6,ACCTTAGG,0.216
7,TATATATA,0.37
8,GCGGTACA,0.13
9,AACCCACC,0.343
10,ATAGGGTC,0.272
11,GCCAACAA,0.192
12,AAACCACG,-0.0205
13,ACGAGTTA,0.0684
14,AGGTATCA,0.116
15,AGCCTTAA,-0.0565
16,ACACTTCT,-0.0698
17,ACGGTACA,0.213
18,ACCCTGAT,0.344
19,CAGCCAAG,-0.242
20,CATTAACA,0.0919
21,AAAATAAC,0.21
22,GGTAGTAC,0.248
23,GCCCTAGC,-0.148
24,AGGGTTTG,0.292
25,ACAACCCG,0.398

row,Sequence,PBM E-score
1,GAGTGACC,0.239
2,AATAACCC,0.466
3,CTAGGGTC,0.309
4,ACCAAATC,0.0501
5,ATTGTGGC,0.0557
6,AGTGCCCC,-0.156
7,CAAAGAGG,0.0514
8,ACCACAAA,0.35
9,CGTTAAAA,0.0117
10,ATGGGTAC,0.328
11,CCCCCATA,-0.0168
12,CCCTTCAG,0.122
13,ATTTGCGA,0.0692
14,CCCCCGGG,0.167
15,GGAGTTTA,-0.0721
16,GGGGGTAA,-0.0883
17,ATGGGTAA,0.242
18,AGATAACC,0.435
19,TCCCTCAA,0.014
20,GTAGGTTA,0.39
21,AGGTCACG,0.406
22,GACACACA,0.028
23,CCCTAAGC,-0.159
24,AGAAACTC,-0.0693
25,TACAACCA,0.319

row,Sequence,PBM E-score
1,GGCCCTGA,-0.137
2,TACCGTGA,0.247
3,AACTTGAG,-0.143
4,GGTAACAA,0.38
5,CACCGCGA,0.0268
6,CCCTACAC,0.0286
7,TGAGTGCA,-0.113
8,ATGGATTG,-0.0434
9,GCTTTGAC,0.0804
10,GGAAGGCA,-0.191
11,CCCCTAGC,-0.167
12,CCAGGTTC,-0.159
13,ATGGTAGA,-0.00844
14,GACAAACC,0.124
15,CTTGGCGC,0.0977
16,TACCCCAA,0.363
17,TCGTTAAA,-0.0347
18,AGGTGGTC,0.142
19,AGTCATGA,0.0992
20,GTTGAAGA,-0.0696
21,CGCATACG,-0.12
22,TGCCTTAA,-0.0666
23,CCGGGTAC,0.348
